# Reference: PubChem BioAssay AID1845226 (National Center for Advancing Translational Sciences (NCATS), 2023)
# Results filed as inconclusive are left out. Calls of active or inactive are those of the source. Calls follow the shape of the dose curve; as a rule, active = well fitted inhibition curve with a large enough effect; inconclusive = small, poorly fitted or top-dose-only effect; inactive = no such curve, though single readings can be large or run the other way.
# Test: Confirmatory fluorescence-based thiol-reactive (MSTI) qHTS assay for identification of artifact compounds
# Details: MSTI thiol-reactivity probe, 1 h; series mostly up to 39.2 µM; activity change, negative = inhibition: at the top concentration
# Procedure, shortened: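 Probe solution (4 uM MSTI, 2% DMSO/PBS, pH 7.4) is dispensed, then compounds are pinned. Plates incubate for 1 h at room temperature, light-protected, before fluorescence is read at 525/598 nm.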
# Potency is read from the fitted curve at half-maximal effect.
SMILES,"activity change, negative = inhibition",Potency
CCCCn1c(-c2ccc(C)cc2)c(C)n2c3c(=O)n(C)c(=O)n(C)c3nc12,-26% (inactive),
COc1ccc(C)cc1NC(=O)CN1C(=O)COc2ccc(S(=O)(=O)NC3CCCC3)cc21,104% (inactive),
O=C1c2ccccc2C(=O)c2c(O)c(O)cc(O)c21,,612 nM (active)
COc1ccc(C2=NN(CCC(=O)NCCc3ccccc3)C(=O)CC2)cc1,54.8% (inactive),
O=C(O)c1ccc(-n2c(/C=C\c3ccc(O)cc3)nc3ccccc3c2=O)cc1,62.5% (inactive),
Cc1cc(C)cc(NC(=O)C(CC(C)C)NC(=O)C2CCCCC2)c1 (stereo not drawn),32.1% (inactive),
O=C(Nc1cccc(Cc2ccccc2)c1)c1ccc(-c2cccc([N+](=O)[O-])c2)o1,-1.94% (inactive),
COC(=O)c1ccc(NC(=O)CC2C(=O)N(c3ccccc3)C(=O)N2Cc2cccs2)cc1 (stereo not drawn),170% (inactive),
O=C(Nc1ccc2oc(-c3cccc4c(Br)cccc34)nc2c1)c1cccnc1,32.8% [at 78.4 µM] (inactive),
CC1CCc2noc(NC(=O)c3ccc([N+](=O)[O-])cc3)c2C1 (stereo not drawn),,2440 nM (active)
CC(C)C(=O)OC1=CN(Cc2ccccc2)S(=O)(=O)c2ccccc21,34.1% (inactive),
C/C(=C\c1ccc2c(c1)OCO2)C1Nc2cccc3cccc(c23)N1,,3070 nM (active)
CCOc1ccc(C(=O)N2CCC(c3nc(-c4ccc(S(=O)(=O)N5CCCC5)cc4)no3)CC2)cc1,15.2% (inactive),
Cc1sc2ncn(CC(=O)N3CCN(c4ccccc4)CC3)c(=O)c2c1S(=O)(=O)N1CCC(C)CC1,13.5% (inactive),
CC1(C)S[C@@H]2[C@H](NC(=O)[C@H](N)c3ccccc3)C(=O)N2[C@H]1C(=O)O,129% (inactive),
O=C(CCn1c(=O)c2cccn2c2cccnc21)N1CCN(c2ccccc2F)CC1,79.7% (inactive),
Cc1ccc(OCc2nc3ccccc3n2Cc2ccccc2Cl)cc1,-4.67% (inactive),

SMILES,"activity change, negative = inhibition",Potency
COc1ccc(NC(=O)C(=O)Nc2ccc3nc4n(c(=O)c3c2)CCCCC4)c(OC)c1,122% (inactive),
CCOc1ccc(CNC(=O)c2cnc(SC)nc2CC)cc1,49.6% (inactive),
O=C(/C=C/c1ccc(O)c(O)c1)OC1C[C@](O)(C(=O)O)C[C@@H](O)[C@H]1O (stereo partly drawn),0.358% (inactive),
Clc1ccccc1CNc1ncnc2nc[nH]c12,32.4% (inactive),
COCCn1c(=N)c(C(=O)NC2CCCC2)cc2c(=O)n3cc(C)ccc3nc21,27.1% (inactive),
O=S(=O)(Nc1ccc(S(=O)(=O)Nc2nccs2)cc1)c1ccc2ccccc2c1,160% (inactive),
COc1ccc(-c2cc(C(F)(F)F)n3nc(-c4ccc(Cl)cc4)cc3n2)cc1OC,214% (inactive),
Cc1ccccc1C(=O)Nc1cc(C)c(O)c(-c2nc3ccccc3o2)c1,86.6% (inactive),
COc1ccc(N2C(=O)NC(NS(=O)(=O)c3ccc(Cl)cc3)(C(F)(F)F)C2=O)cc1 (stereo not drawn),4.2% (inactive),
CC[C@H]1OC(=O)[C@H](C)[C@@H](O[C@H]2C[C@@](C)(OC)[C@@H](O)[C@H](C)O2)[C@H](C)[C@@H](O[C@@H]2O[C@H](C)C[C@H](N(C)C)[C@H]2O)[C@](C)(O)C[C@@H](C)C(=O)[C@H](C)[C@@H](O)[C@]1(C)O,30.9% (inactive),
COc1cc(O)c2c(c1)oc(=O)c1c3cc(O)c(O)cc3oc21,,1090 nM (active)
O=C1CCC(=O)N1CO,-16.4% (inactive),
COC(=O)c1ccc(NC(=O)CC2C(=O)N(c3ccccc3)C(=O)N2Cc2ccco2)cc1 (stereo not drawn),188% (inactive),
CCCC(N[C@@H](C)C(=O)N1[C@H](C(=O)O)C[C@@H]2CCCC[C@@H]21)C(=O)OCC (stereo partly drawn),-0.232% (inactive),
Cc1ccc(NC(=O)CCn2cccn2)cc1Cl,17.3% (inactive),
COc1ccc(CNC(=O)c2cc3sccc3n2Cc2ccc(C)cc2)cc1,31.5% (inactive),
